In ChEMBL document CHEMBL4513216, “Probing the Open Global Health Chemical Diversity Library for Multistage-Active Starting Points for Next-Generation Antimalarials” (ACS Infect Dis, 2020):
Hit rate of the full screen: of about 68,000 compounds, about 2,700 (4%) showed an effect of 50% or more. The list comes from a sample in which strong results are over-represented; it also holds similar structures and randomly drawn compounds.

What follows are molecules tested on Plasmodium berghei (assay: Screen against P. berghei liver stage (PbLuc), transformed with Luciferase, at 2uM). Conditions: tested at 2 uM.
Assay type: functional, HepG2

| SMILES | INHIBITION [%] |
| --- | --- |
| CCCc1nc(C)cc(NCc2ccc(S(N)(=O)=O)cc2)n1 | -16 |
| COc1ccc2c(c1)CN(Cc1nc3c(cnn3C)c(=O)[nH]1)CC2 | 27.55 |
| CCn1ccnc1CN(C)Cc1nc(Cc2ccccc2F)no1 | 36.34 |
| Cc1ccc(C(=O)N2CCC3(CCN(c4ccsc4)C3=O)C2)cn1 (stereo not drawn) | 52.66 |
| Cc1ncnc2c1CCN(CC(=O)N(C)C)CC2 | 18.15 |
| CN(C)CCN1CCCC12CCN(Cc1nccn1C)CC2 | 37.75 |
| Cc1ccc2[nH]c(C(=O)NCCCn3ccnn3)c(C)c2c1 | 22.39 |
| c1cc(-c2c[nH]c([C@@H]3COCCN3C3CCOCC3)n2)ccn1 | 30.63 |
| O=C(CCn1cccc1)NCc1ccc(CN2CCCCCC2)o1 | 56.24 |
| CC(Cn1cccn1)NC(=O)Nc1ccc(N(C)C)nc1 (stereo not drawn) | 5.96 |
| CNS(=O)(=O)c1cccc(C(C)NCc2ccccc2)c1 (stereo not drawn) | 12.75 |
| CN(C)C[C@H]1C[C@@H]2CN(C(=O)c3ccco3)C[C@@H]2O1 | 10.49 |
| COc1ccc(CN2CCOC[C@H](Oc3cccnc3)C2)cc1 | 27.04 |
| Cn1c2ccc(F)cc2c2ncn(CCN3CCOCC3)c(=O)c21 | -2.5 |
| CC(C)COc1cncc(NCCc2nnc3ccccn23)n1 | 39.02 |
| O=C(c1nc2c(o1)CN(CC1CCC1)C2)N1CCCC1 | 12.68 |
| Cc1ccccc1-n1nc(C)c(CN(C)C(C)Cc2ccccn2)c1C (stereo not drawn) | -74.1 |
| CCCN1CCC[C@]2(CCC(=O)N2Cc2ccncc2)[C@H]1CC | 32.59 |
| Cc1cc(-c2nn(C)c(Cl)c2CN2CC[C@H](CO)[C@@H](O)C2)no1 | -5.87 |
| CS(=O)(=O)CCCC(=O)Nc1cc(Cl)c(Cl)cn1 | 59.08 |
| CC(C)(C(=O)NCC(=O)NCc1ccccc1)c1ccccc1F | -3.22 |
| O=C(c1cnccn1)N1C[C@@H]2[C@@H](C1)OCC(=O)N2CC1CCCC1 | 31.65 |
| CC(C(=O)Nc1ccnn1C(C)C)N1CCN(Cc2ccon2)CC1 (stereo not drawn) | 62 |
| Cn1ncc2c1C(COCC1CC1)CN(S(C)(=O)=O)C2 (stereo not drawn) | 51.72 |
| O=C1CC2(CCN(Cc3ccco3)C2)CN1c1ccc2c(c1)OCO2 (stereo not drawn) | 14.06 |
| O=C(O)c1ncccc1OCC(F)(F)F | 55.73 |

| SMILES | INHIBITION [%] |
| --- | --- |
| CC(C)CN1CCc2[nH]cnc2C12CCN(C(=O)c1ccc[nH]1)CC2 | 22.43 |
| Cn1nc(C(=O)N2CCOCC2)c2c1CN(CC1CCC1)C2 | 36.29 |
| COc1ccc(OC)c(C2CCN(C(=O)C3CCS(=O)(=O)CC3)C2)c1 (stereo not drawn) | -18.57 |
| O=C(NCCNc1ncccn1)N1CCc2ccccc2C1 | -17.17 |
| CC(NC(=O)N1CCN(c2cccs2)CC1)c1ccc(C#N)cc1 (stereo not drawn) | 16.79 |
| COc1cc(OCC(=O)NCCc2ccccc2)cc(OC)c1OC | 28.85 |
| CC(=O)N(C)C1CCN(C(=O)NCC(C)Cc2cccs2)CC1 (stereo not drawn) | 60.9 |
| O=C(NCC1OCCc2cn(CC3CCOCC3)nc21)c1ccncc1 (stereo not drawn) | 56.71 |
| O=C(c1cccc(S(=O)(=O)NCCCn2cccn2)c1)N1CCOCC1 | 30.8 |
| CC(C)CSCCN1CCCN(S(C)(=O)=O)CC1 | -14.71 |
| c1ccc2[nH]c(C3CCN(Cc4nc(C5CC5)no4)CC3)cc2c1 | -3.99 |
| COc1ccc(C)cc1CC(=O)Nc1cc(C)n[nH]1 | -19.45 |
| CN(Cc1nnc2n1CCC2)C(=O)c1ccc2c(c1)CCO2 | 29.42 |
| C[C@@H]1CN(CC(C)(C)N2CCCCC2)CC[C@@]1(O)C1CC1 | 12.62 |
| CC(=O)N(C)Cc1cccc(NC(=O)c2cnn(C)c2C)c1 | -7.28 |
| CCn1ncc(CN2CCN(C(=O)Cn3cc(Br)c(C)n3)CC2)c1C | -22.24 |
| O=C(c1cc(-c2ccco2)nc2c(Cl)cccc12)N1CC[C@H]2CNC[C@H]21 | 53.98 |
| COc1cc(N2C[C@@H](C)[C@](O)(C3CC3)C2)nc(N)n1 | 56.12 |
| CCN1CC2(CCC1=O)CCN(CCc1nccn1C)CC2 | 25.65 |
| CN(C)c1ccc(NC(=O)NCc2ccccn2)cn1 | 17.39 |
| Cc1ccc([C@]2(O)CC[C@H]3CN(Cc4cccnc4)C[C@H]32)nc1 | 12.16 |
| N#Cc1cccc(N2CCCC3(CN(C(=O)NC4CC4)CCO3)C2)c1 (stereo not drawn) | 6.36 |
| O=S1(=O)CCCN1Cc1coc(-c2ccc(C(F)(F)F)cc2)n1 | 1.8 |
| COC(=O)[C@@H]1CN(C(=O)Nc2ccccc2)CCN1C(C)=O | -21.22 |
| CC(NCc1cnn(C)c1)c1ccc(OCc2nccn2C)cc1 (stereo not drawn) | 37.18 |
| CC(C)c1nccn1C1CCCN(C(=O)c2ccsc2)C1 (stereo not drawn) | -12.41 |

| SMILES | INHIBITION [%] |
| --- | --- |
| Cc1cc(NC(=O)C(C)Cn2cc(Br)cn2)no1 (stereo not drawn) | 0.55 |
| Cc1[nH]nc(CCC(=O)N2CCOC(CCc3ccccc3)C2)c1C (stereo not drawn) | -18.99 |
| O=C(c1cnccn1)N1C[C@@H]2OCC(=O)N(CC3CCCCC3)[C@@H]2C1 | -26.14 |
| Cc1noc(C)c1-c1cccc(C2CCCNC2)n1 (stereo not drawn) | 29.48 |
| COc1cc(NCCNC(=O)c2cc[nH]c2C)cc(OC)c1 | 12.43 |
| Cn1c(CCNc2nccnc2C#N)nc2ccc(F)cc21 | 8.03 |
| CCC1=NOC(CNCc2cnc(-c3ccccc3C)s2)C1 (stereo not drawn) | -31.79 |
| CN(Cc1ccco1)Cc1cnc2n1CCN(c1ncccn1)CC2 | -6.14 |
| COc1c(CNC(C)C(=O)NC2CCCC2)c(C(C)C)nn1C (stereo not drawn) | 3.59 |
| COc1ccc2c(c1)C1(CCN(Cc3cccnc3)CC1)N(C)CC2 | 64.92 |
| Fc1cccnc1O[C@@H]1CN(Cc2ccco2)[C@@H]2CCCO[C@@H]21 | -8.22 |
| COc1ccc(Cc2noc(-c3ccc(NC(C)CO)nc3)n2)cc1 (stereo not drawn) | 43.44 |
| CSc1ccccc1CN1C[C@@H]2CC[C@H]1CN(Cc1[nH]cnc1C)C2 | 8.26 |
| CCn1cnnc1C1CCN(C(=O)c2cccc(OC)c2OC)CC1 | 66.2 |
| CN(C)C1CCCN(C(=O)NCCC(C)(C)C)C1 (stereo not drawn) | 28.95 |
| COc1ccc(CNCc2ccnc(N3CCCCC3)c2)cc1OC | 30.91 |
| CC1N(CC2CC2)C(=O)COC12CCN(C(=O)c1cccs1)CC2 (stereo not drawn) | 32.04 |
| Cc1ccccc1C(C)NC(=O)c1ccc(=O)n(C)c1 (stereo not drawn) | 64.9 |
| Cc1nonc1C(=O)N1CCc2c(ncn2CCc2ccccc2)C1 | 17.2 |
| CCOCC(=O)N1C[C@@H](O)[C@H](NC(C)=O)C1 | -24.98 |
| CCC[C@@H]1CN(Cc2cc3c(cc2OC)OCO3)C[C@H]1C(=O)O | -23.34 |
| CCN(Cc1ccncc1)CC1(O)CCN(C(=O)c2cccc(C)c2)C1 (stereo not drawn) | 45.73 |
| CN(CC(=O)NCC(F)(F)F)C(=O)c1ccc(C(=O)OC(C)(C)C)cc1 | -16.4 |
| Cc1cc(=O)[nH]c(NCCNC(=O)CN2CCCCCC2)n1 | 56.93 |
| O=C(NCCN1CCOC1=O)c1cc(-c2ccccc2)on1 | 9.85 |
| CC(=O)NCCc1ccc(S(=O)(=O)Nc2ccc(C)cc2F)s1 | 22.16 |

| SMILES | INHIBITION [%] |
| --- | --- |
| CC(c1nnc(-c2cccs2)o1)N1CCc2cncnc2C1 (stereo not drawn) | -9.5 |
| CCn1c(C)cc(C(=O)NCc2cccc(NS(C)(=O)=O)c2)c1C | -6.29 |
| CC(c1cccc(F)c1)N1CCN(Cc2nccn2C)CC1 (stereo not drawn) | 0.46 |
| O=C(NC1CC1)c1cc(NC(=O)N2CCOCC2)ccc1Cl | 64.9 |
| O=C(CN1CCC(c2ccccc2)CC1)NCc1cc2n(n1)CCNC2 | 5.21 |
| O=C(c1ccc(F)cc1)N1CCC2(CCN(Cc3ccccn3)C2=O)C1 (stereo not drawn) | 11.6 |
| c1ccc(Cn2cc3c(n2)C(COCC2CC2)OCC3)nc1 (stereo not drawn) | 7.73 |
| COCCN1CCOCC2(CCN(c3cnccn3)CC2)C1 | 50.85 |
| O=C(c1ccc(S(=O)(=O)NCCc2ccccn2)cc1)N1CCCC1 | 29.41 |
| CSCCCn1ccnc1-c1cccc(C#N)c1 | 55.93 |
| CC1CN(Cc2noc(C3CC3)n2)CCN1Cc1nccn1C (stereo not drawn) | 14.82 |
| O=S(=O)(CCN1CCOC(Cn2cccn2)C1)c1ccccc1 (stereo not drawn) | -34.9 |
| CN1CCCC[C@@H]2[C@H]1[C@@H](c1ccccc1)CCN2C(=O)c1cccnc1 | 51.57 |
| Cc1csc(CNc2cnn(CC(C)C)c2)n1 | 3.58 |
| COCC1CN(C(=O)Cc2ccccn2)Cc2ncnn2C1 (stereo not drawn) | -54.16 |
| CCc1nc(CN(C)C2CCN(Cc3nc(C4CC4)no3)C2)no1 (stereo not drawn) | -45.03 |
| CN(CCC(O)c1ccccc1)c1cc(N2CCOCC2)ncn1 (stereo not drawn) | -3.38 |
| CCOC(=O)[C@@H]1[C@@H](c2ccccc2)CN2CCN(C(C)=O)C[C@H]12 | 40.13 |
| O=C(c1cc(COc2ccc3c(c2)OCO3)[nH]n1)N1CCSCC1 | 14.46 |
| CCCn1ncc2c(C(=O)Nc3cnn(CC)c3C)cc(C3CC3)nc21 | 34.52 |
| Cc1nc(CC(C)C)cc(C(=O)N2C[C@@H](N(C)C)[C@H](C(C)C)C2)n1 | 0.55 |
| CNc1cncc(C2CCN(C(=O)c3coc(C)n3)CC2)n1 | -16.56 |
| CCn1c(C2CCN(C(=O)c3ccc4sc(C)nc4c3)CC2)n[nH]c1=O | 26.49 |
| Clc1ccc2cccnc2c1CN1CCn2c(nnc2C2CC2)C1 | 55.36 |
| O=C(N1CCCC1)C1(Cc2ccc(-c3cccs3)cc2)CCNC1 (stereo not drawn) | 17.24 |
